IL1B secr inh = blocks inflammasome-driven IL-1 beta release; THP-1 LPS/ATP IL-1B secretion, AlphaLISA, 16 h; hits give low values; activity change, % at 57.5 µM; 360,000 compounds, 4.7% hits; in the data active = activity change below about -50%; inconclusive = mostly about -30% to -49%
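Secreted IL-1B measured by AlphaLISA bead assay after 16 h compound exposure of THP-1 cells; compounds (final up to 57.5 uM) added 1 h before LPS (250 ng/mL) and ATP (1.25 mM) stimulation; lower signal means less secretion.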
HT1080-NT tox = kills 2HG-producing HT-1080-NT fibrosarcoma cells | HT-1080-NT fibrosarcoma viability, CellTiter-Glo ATP luminescence, 48 h | 360,000 compounds, 1.6% hits | Potency, µM (doses to about 46.1 µM), without a hit: at the highest dose activity, negative = less viability, hits mostly cytotoxic;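 also: NT is the 2HG producing partner of a matched IDH1 knockdown line; potency is read from the fitted curve at half-maximal effect; 0% = DMSO-treated cells and -100% = media-only wells without cells; nearly all actives have a fitted effect of over 55% in size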
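A 48-hour cytotoxicity screen used HT-1080-NT cells plated 2 hours before compound delivery. ATP-based CellTiter-Glo luminescence measured viability, normalized to DMSO and no-cell controls.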
DT40 TDP1 CPT = growth inhibition of DT40 Tdp1-/-;hTDP1 cells with camptothecin (screen for TDP1 inhibitors) | chicken DT40 Tdp1-/-;hTDP1 cells + 20 nM CPT, ATP luminescence, 48 h | Potency, µM (doses to about 46.2 µM), inactives show at the highest dose activity change, negative = growth inhibition, hits mostly inhibitors | 420,000 compounds, 12% hits; also: potency is read from the fitted curve at half-maximal effect; nearly all actives have a fitted effect of over 55% in size
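Chicken DT40 Tdp1-/- cells stably complemented with human TDP1 were seeded at 400 cells/well in medium containing 20 nM camptothecin, exposed to pin-transferred compounds, and grown at 37 °C for at least 48 hr. Viability was read as ATP luminescence.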
ELG1 repair inh = blocks ELG1-dependent DNA repair in HEK293T cells; HEK293T ELG1-luciferase reporter, luminescence, 16 h; DNA damage induced by 5-fluorouridine; Potency, µM (titrated, usually from 46.1 µM), without a hit: at the top dose activity change, negative = inhibition, usual class: inhibitors; 330,000 compounds, 2.3% hits; AID 504467; also: potency is read from the fitted curve at half-maximal effect; nearly all actives have a fitted effect of over 55% in size
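HEK293T cells expressing luciferase-tagged ELG1 (2,000/well) received 5-Fluorouridine plus compound or DMSO for 16 hr at 37 °C. Luciferase was read by ONE-Glo luminescence after 30 min at room temperature.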
TDP1 cell noCPT = qHTS for Inhibitors of human tyrosyl-DNA phosphodiesterase 1 (TDP1): qHTS in cells in absence of CPT; 420,000 compounds, 15% hits; DT40 Tdp1-/- hTDP1 cells, no CPT, ATP luminescence, 48 h; Potency, µM (doses to about 46.2 µM), without a hit: top-dose activity change, negative = growth inhibition, most hits filed as inhibitors; also: potency is read from the fitted curve at half-maximal effect; nearly all actives have a fitted effect of over 55% in size
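Growth kinetics read by CellTiter-Glo luminescence after ≥48 hr at 37 °C. Cells: DT40 Tdp1-/- stably carrying human TDP1, 400 per well, compound exposure in the absence of CPT (DMSO vehicle).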
HT1080 IDH1KD tx = kills HT-1080 cells with IDH1 knockdown. HT-1080 IDH1 knockdown viability, ATP luminescence, 48 h. Potency, µM (doses to about 46.1 µM), without a hit: top-dose activity, negative = toxicity, hits mostly cytotoxic. 360,000 compounds, 2% hits. AID 686971;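 also: potency is read from the fitted curve at half-maximal effect; 0% = DMSO wells and -100% = cell-free medium wells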
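% activity derives from luminescence (CellTiter-Glo), normalised to DMSO and no-cell wells. HT-1080-IDH1KD cells, 750/well, had 48 h compound exposure at 37 °C.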
Active calls of the source: *; [ ] = dose if it differs, or a comment. In the library only some 19% were active in any assay of this set; here they are far more common. Unless noted, calls follow the shape of the dose curve; as a rule, active = well fitted curve in the direction sought with a large enough effect; inconclusive = small, poorly fitted or top-dose-only effect, or another doubt; inactive = no such curve, though single readings can be large; an effect the other way counts as inactive or inconclusive. Unless noted, % is scaled to controls: 0 for no effect and ±100 for the full control effect.

`COc1ccc(C(=O)N2CCC(C)(C(=O)O)C2)cc1OC` (stereo not drawn) gave IL1B secr inh -3.8, HT1080-NT tox 5.5%, DT40 TDP1 CPT 3.9%, TDP1 cell noCPT 2.9% and HT1080 IDH1KD tx 14.9%.
Screening CNC(=O)c1ccc(NC(=O)CC2SC(N3CCCC3)=NC2=O)cc1 (stereo not drawn) returned IL1B secr inh 18.1, HT1080-NT tox 12.5%, DT40 TDP1 CPT -1.7%, ELG1 repair inh 29.9%, TDP1 cell noCPT -17.4% and HT1080 IDH1KD tx 9.1%.
For CCCS(=O)(=O)NC(=O)C1(C)CCCN(C(=O)CSc2ccccc2)C1 (stereo not drawn) the results were IL1B secr inh 0.0, HT1080-NT tox inconclusive, DT40 TDP1 CPT -4.7%, TDP1 cell noCPT -5.9% and HT1080 IDH1KD tx 1.5%.
For Cc1ccc(-c2noc(CSc3nnnn3C3CCCCC3)n2)cc1 the results were IL1B secr inh 9.4, HT1080-NT tox -14.1%, DT40 TDP1 CPT 20.6µM*, ELG1 repair inh -2.8%, TDP1 cell noCPT inconclusive and HT1080 IDH1KD tx -5.6%.
`CCOC(=O)N1CCN(Cc2nc3cc(NC(=O)CC)ccc3n2C(C)C)CC1` gave DT40 TDP1 CPT 0.92µM* and TDP1 cell noCPT 0.731µM*.
`Cc1ccc(S(=O)(=O)N2c3ccccc3OCC2c2ccccc2)cc1` (stereo not drawn) gave IL1B secr inh 5.0, HT1080-NT tox inconclusive, DT40 TDP1 CPT 29.1µM*, ELG1 repair inh inconclusive, TDP1 cell noCPT 16.4µM* and HT1080 IDH1KD tx inconclusive.
For CCOc1ccc(CCN2C(=O)C(=O)N([C@@H](Cc3ccccc3)CN3CCC[C@H]3CN3C(=O)C(=O)NC[C@@H]3CC(C)C)C[C@@H]2Cc2ccc(O)cc2)cc1 the results were IL1B secr inh -53.0*, HT1080-NT tox inconclusive, DT40 TDP1 CPT -91.2%, TDP1 cell noCPT inconclusive and HT1080 IDH1KD tx inconclusive.
For CC12CC[C@@](C(=O)O)(C(=O)C1=O)C2(C)C the results were DT40 TDP1 CPT 19.7%[9.04 µM] and TDP1 cell noCPT 4.1%[9.04 µM].
`CCCc1nc2c(Cl)cc(C(F)(F)F)cn2c1Cc1ccc(OC)cc1C` gave IL1B secr inh 43.7, HT1080-NT tox -25.3%, DT40 TDP1 CPT 20.6µM*, TDP1 cell noCPT 16.4µM* and HT1080 IDH1KD tx -11.7%.
CCOC(=O)C1=C(C)Nc2nc3ccccc3n2C1c1ccncc1 (stereo not drawn) was read as IL1B secr inh -21.9, HT1080-NT tox -2.1%, DT40 TDP1 CPT inconclusive, ELG1 repair inh -28.5%, TDP1 cell noCPT inconclusive and HT1080 IDH1KD tx -4.8%.
O=C(Nc1ccc(N2CCN(c3ccc(F)cc3)CC2)c(C(=O)O)c1)c1ccccc1F was read as DT40 TDP1 CPT -4.4% and TDP1 cell noCPT -1.1%.
Screening CC(C)(C)n1nnnc1SCC(=O)Nc1nn(-c2ccccc2)nc1C(N)=O returned IL1B secr inh 9.3, HT1080-NT tox -22.4%, DT40 TDP1 CPT 2.0%, ELG1 repair inh -5.2%, TDP1 cell noCPT -27.6% and HT1080 IDH1KD tx -19.4%.
Screening Cc1ccc(N2CCN(c3nc4c(S(=O)(=O)c5ccc(C)c(C)c5)nnn4c4ccccc34)CC2)c(C)c1 returned DT40 TDP1 CPT -1.3% and TDP1 cell noCPT -11.2%.

High-throughput results from PubChem.
